Source: PubChem BioAssay (The Scripps Research Institute Molecular Screening Center)
DAX1 inh-1: blocks DAX1 repression of SF-1 activated StAR promoter. HEK293T StAR-luciferase reporter, SF-1/DAX-1 repression relief. inhibition, % at 6.8 µM. 370,000 compounds, 1.1% hits. AID 652010;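 active = inhibition above the mean over all tested compounds plus 3 SD, cut at about 3.6% in these data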;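 also: 0% = DAX-1 cells with DMSO and 100% = cells lacking DAX-1 with DMSO; higher inhibition means more luminescence from relief of DAX-1 repression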
SMARCA2 act: activators of SMARCA2 function. MG213 cells, MMTV-luciferase reporter, dexamethasone, overnight. activation, % at 9.1 µM. AID 652017. 370,000 compounds, 1% hits; in the data active = activation above about 7.8%;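 also: 0% = vehicle wells and 100% = reference activator wells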
DAX1 inh-2: inhibitors of human orphan nuclear receptor DAX1 (NR0B1). HEK293 Gal4-DAX1 luciferase reporter, luminescence. P51843. AID 504766. 340,000 compounds, 0.99% hits. inhibition, % at 6.75 µM;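 active = inhibition above the mean over all tested compounds plus 3 SD, cut at about 4.2% in these data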;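 also: 0% = DAX1-transfected cells with DMSO and 100% = empty-vector control cells with DMSO; inhibition shows as a rise in luminescence from relieved DAX1 repression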
Target sequence (P51843 207-470 limits assumed): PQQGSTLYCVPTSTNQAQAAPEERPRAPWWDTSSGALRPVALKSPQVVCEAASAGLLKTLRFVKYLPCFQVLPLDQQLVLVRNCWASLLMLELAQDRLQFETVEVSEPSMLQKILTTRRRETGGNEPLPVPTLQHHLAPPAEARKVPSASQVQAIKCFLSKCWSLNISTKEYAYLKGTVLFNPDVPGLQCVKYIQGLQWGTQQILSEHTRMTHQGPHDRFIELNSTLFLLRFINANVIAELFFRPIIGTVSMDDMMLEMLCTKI
ssDAF12 agonist: activates DAF-12 receptor from parasite S. stercoralis; activation, % at 6.8 µM; AID 652126; 370,000 compounds, 1% hits; HEK293 ssDAF-12/GRIP1 lit1-tk-luc reporter, luminescence; % of 3 µM dafachronic acid response;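 active = activation above the mean over all tested compounds plus 3 SD, cut at about 0.9% in these data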;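 also: 0% = DMSO-only wells and 100% = 3 µM delta7-dafachronic acid wells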
hgDAF-12 ag: agonists of H. glycines DAF-12 nuclear receptor | 370,000 compounds, 1.8% hits | activation, % at 6.8 µM | AID 687014 | HEK293 GAL4-hgDAF12 UAS-luciferase reporter, agonist luminescence; normalized to butyrate control;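 active = activation above a cutoff set at the mean of all screened compounds plus 3 SD, cut at about 10% in these data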;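 also: 0% = DMSO wells and 100% = sodium butyrate wells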
hcDAF12 agonist: activates DAF-12 receptor from parasite H. contortus; HEK293 hcDAF-12 lit1-tk-luc reporter, luminescence; 0% DMSO, 100% Δ7-dafachronic acid; activation, % at 6.8 µM; 370,000 compounds, 1.4% hits;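 active = activation above the mean of all tested compounds plus 3 SD, cut at about 5.5% in these data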;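 also: 100% = response to 3 µM Δ7-dafachronic acid high control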
The depositor's hits bear a star. Most compounds without a hit are left out; they make up all but 4.8% or so of the library.

Results for Cc1ccc(SCCSc2nc(C)cc(=O)[nH]2)cc1 ?
DAX1 inh-1: 0.1; SMARCA2 act: 6.1; DAX1 inh-2: 5.0*; ssDAF12 agonist: -0.4; hgDAF-12 ag: 2.5; hcDAF12 agonist: 0.7

Results for Cc1c(C)n(Cc2ccc(-c3ccccc3C(=O)O)cc2)c2ccc(C(=O)N[C@@H](C)c3ccc([N+](=O)[O-])cc3)cc12 ?
DAX1 inh-1: -0.4; SMARCA2 act: -1.8; ssDAF12 agonist: -0.6; hgDAF-12 ag: 4.7; hcDAF12 agonist: -2.1

What do the screens show for `COCCNC(=O)C1(C)C=CC2(CCCCC2)N1C(=O)c1ccccc1` (stereo unspecified)?
DAX1 inh-1: -0.4; SMARCA2 act: 0.8; DAX1 inh-2: 4.7*; ssDAF12 agonist: -0.7; hgDAF-12 ag: 1.9; hcDAF12 agonist: -0.3

How did CCN1CCCC1CNC(=O)c1cc2c(-c3ccc(Cl)cc3)nn(C)c2s1 (stereo unspecified) do in these assays?
DAX1 inh-2: 4.6*

What do the screens show for `CCOC(=O)c1c(S(=O)(=O)Nc2ccc(C)cn2)c(C)n(C)c1C`?
DAX1 inh-1: 0.1; SMARCA2 act: 7.9*; DAX1 inh-2: 1.2; ssDAF12 agonist: -1.2; hgDAF-12 ag: 2.3; hcDAF12 agonist: 0.2

Results for COc1cc(NS(=O)(=O)c2ccc(N/C=C\C(=O)c3ccc(F)cc3)cc2)nc(OC)n1 ?
DAX1 inh-1: 2.5; SMARCA2 act: 2.4; DAX1 inh-2: 1.1; ssDAF12 agonist: 0.1; hgDAF-12 ag: 3.8; hcDAF12 agonist: 6.4*

How did Cc1ccc(S(=O)(=O)NC[C@H]2CN(S(=O)(=O)c3ccc(C)cc3)[C@@H](Cc3ccccc3)CO2)cc1 do in these assays?
ssDAF12 agonist: -2.0; hgDAF-12 ag: -1.3; hcDAF12 agonist: 0.2

How did CCN1c2ccccc2-c2nc3ccccc3n2C1c1ccco1 (stereo unspecified) do in these assays?
DAX1 inh-1: -1.2; SMARCA2 act: -7.6; DAX1 inh-2: -0.9; ssDAF12 agonist: -1.7; hgDAF-12 ag: -1.1; hcDAF12 agonist: -1.1

What do the screens show for `COc1cccc(C(=O)NCCS(=O)(=O)NCCc2ccccc2)c1`?
DAX1 inh-1: 4.0*; SMARCA2 act: 2.8; DAX1 inh-2: 0.5; ssDAF12 agonist: -0.4; hgDAF-12 ag: 7.5; hcDAF12 agonist: 3.0

Results for CSc1c(CC(=O)Nc2ccccc2)n(C)c2ccccc12 ?
DAX1 inh-1: -1.0; SMARCA2 act: -2.2; DAX1 inh-2: 0.2; ssDAF12 agonist: -0.1; hgDAF-12 ag: -5.4; hcDAF12 agonist: 1.7

How did O=C(Cc1cccs1)Nc1ccc(F)c(F)c1 do in these assays?
DAX1 inh-1: 0.1; SMARCA2 act: 2.7; DAX1 inh-2: 0.6; ssDAF12 agonist: -1.1; hgDAF-12 ag: -1.8; hcDAF12 agonist: -2.3

What do the screens show for `O=c1[nH]c2ccccc2nc1-c1c[nH]c2ccccc12`?
DAX1 inh-1: 0.6; SMARCA2 act: 0.3; DAX1 inh-2: 1.9; ssDAF12 agonist: 0.2; hgDAF-12 ag: 3.1; hcDAF12 agonist: 6.5*

Results for COc1ccc(NC(=O)O/N=C/c2ccncc2)cc1 ?
DAX1 inh-1: 0.7; SMARCA2 act: 1.7; DAX1 inh-2: 4.6*; ssDAF12 agonist: -1.2; hgDAF-12 ag: 7.1; hcDAF12 agonist: 0.9

What do the screens show for `CCN(CC)C(=O)CC[C@H]1CC[C@]2(CCCN(Cc3ccncc3)C2)O1`?
DAX1 inh-1: 0.4; SMARCA2 act: 0.3; ssDAF12 agonist: -1.3; hgDAF-12 ag: 0.4; hcDAF12 agonist: -1.4

What do the screens show for `CC(C)c1ccc(NC(=O)O[C@H]2CC[C@@]34CCCN3C(=O)CCC[C@H]4[C@H]2C)cc1`?
ssDAF12 agonist: -2.3; hgDAF-12 ag: -3.7; hcDAF12 agonist: -4.3

What do the screens show for `Cc1cccc(NC(=O)c2cc(C)nc3ccccc23)c1`?
DAX1 inh-1: 0.3; SMARCA2 act: 2.3; DAX1 inh-2: 0.6; ssDAF12 agonist: -0.8; hgDAF-12 ag: 1.4; hcDAF12 agonist: -1.6

What do the screens show for `Cc1ccc(CC2S/C(=N/N=C/c3ccco3)NC2=O)cc1` (stereo unspecified)?
DAX1 inh-1: 1.0; SMARCA2 act: -1.2; DAX1 inh-2: 0.9; ssDAF12 agonist: -0.9; hgDAF-12 ag: 0.5; hcDAF12 agonist: 0.8
